In PMC4336329 (PLoS ONE, 2015):
The campaign covered roughly 310,000 compounds. About 14,000 (4.5%) showed an effect of 50% or more. Effects have a minus sign here. The full list was thinned out, with strong results kept by preference.

molecular target: human ether-à-go-go-related gene (hERG) potassium channel (human, UniProt Q12809); assay: primary screen, population patch clamp on CHO cells stably expressing hERG; higher = less effect of the substance
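Also: peak tail current of the secondary pulse compared with the same well before compound.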

human ether-à-go-go-related gene (hERG) potassium channel, sequence (Q12809 whole entry, looked up): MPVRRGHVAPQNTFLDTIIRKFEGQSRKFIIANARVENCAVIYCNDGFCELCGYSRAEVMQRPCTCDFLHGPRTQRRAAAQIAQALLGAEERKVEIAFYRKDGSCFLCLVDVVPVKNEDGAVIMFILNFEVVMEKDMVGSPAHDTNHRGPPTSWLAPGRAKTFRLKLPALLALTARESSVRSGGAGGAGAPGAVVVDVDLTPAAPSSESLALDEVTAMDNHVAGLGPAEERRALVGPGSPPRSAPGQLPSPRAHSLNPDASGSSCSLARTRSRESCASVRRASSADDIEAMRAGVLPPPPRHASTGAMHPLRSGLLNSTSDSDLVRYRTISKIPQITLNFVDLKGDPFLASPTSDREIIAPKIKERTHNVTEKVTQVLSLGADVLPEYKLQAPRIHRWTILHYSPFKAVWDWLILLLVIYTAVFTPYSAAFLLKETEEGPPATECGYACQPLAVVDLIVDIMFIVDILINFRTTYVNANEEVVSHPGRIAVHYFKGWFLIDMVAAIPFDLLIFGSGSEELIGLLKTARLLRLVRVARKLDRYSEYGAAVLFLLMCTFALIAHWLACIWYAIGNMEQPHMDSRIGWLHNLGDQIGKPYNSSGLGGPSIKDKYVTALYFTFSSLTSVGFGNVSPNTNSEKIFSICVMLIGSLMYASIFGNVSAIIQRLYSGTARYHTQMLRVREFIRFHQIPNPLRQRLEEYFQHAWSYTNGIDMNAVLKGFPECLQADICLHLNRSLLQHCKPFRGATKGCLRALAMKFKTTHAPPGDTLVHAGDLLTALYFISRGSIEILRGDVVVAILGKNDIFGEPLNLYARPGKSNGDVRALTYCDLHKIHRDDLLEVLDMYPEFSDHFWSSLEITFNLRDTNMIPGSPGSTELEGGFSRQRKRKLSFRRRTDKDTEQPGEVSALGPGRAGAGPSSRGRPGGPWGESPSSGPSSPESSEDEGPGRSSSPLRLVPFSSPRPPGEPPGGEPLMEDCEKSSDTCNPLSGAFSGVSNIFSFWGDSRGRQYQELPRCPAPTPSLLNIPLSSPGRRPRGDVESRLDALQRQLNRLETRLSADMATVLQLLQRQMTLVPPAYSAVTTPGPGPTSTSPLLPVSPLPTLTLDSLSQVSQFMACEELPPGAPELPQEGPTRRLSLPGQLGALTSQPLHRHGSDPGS

Compound	hERG current change (%, negative = inhibition) at 10uM
Cc1cccc(-n2ccnc2CN2CCC(CO)(Cc3ccccc3)CC2)c1	-50.1%
CSc1ccc(/C=N\NC(=O)CNc2ccc(C)cc2)cc1	-2.08%
CC1CCN(CCc2nc3cc(NS(=O)(=O)c4ccc(F)cc4)ccc3n2C)CC1	-70.8%
O=C(O)c1ccc[nH]c1=S	10.3%
O=C1CN(C(=O)CSc2ccc(-c3ccc(F)cc3)nn2)c2ccccc2N1	-42.5%
CC(NC(=O)c1ccc(N(C)C)c([N+](=O)[O-])c1)c1ccc(-n2ccnc2)cc1 (centres unmarked)	-62.9%
O=C(CSc1nnc(CNC(=O)c2ccco2)o1)c1ccccc1	4.14%
Cc1cc(S(=O)(=O)N2CCOCC2)ccc1OCC(=O)Nc1cccc(C(F)(F)F)c1	19.8%
C/C=C/c1ccc(OCCCCN2CC(C)CC(C)C2)c(OC)c1.O=C(O)C(=O)O (centres unmarked)	-81.6%
COc1ccc(-c2cn3c(C)c(C(=O)NC(C)C)sc3n2)cc1	6.65%
CCOc1ccccc1C1CC(c2ccc(F)cc2)Nc2nc(N)nn21 (centres unmarked)	-48.1%
COc1cc(C(=O)NCCNC(=O)c2ccc(C)nc2)cc(OC)c1OC	11.8%
Cc1ccc2c(c1)c1nnc(SCC(=O)Nc3cccc(Cl)c3C)nc1n2CC(=O)O	19.6%
O=C(c1ccco1)N1CCN(c2c([N+](=O)[O-])nn(-c3ccc(Cl)cc3)[n+]2[O-])CC1	-57.2%
COc1ccc(CN2CCNC(=O)C2CC(=O)NCCCn2nnc3ccccc32)cc1C (centres unmarked)	-2.87%
Cc1nn(Cc2ccc(Cl)cc2)c(C)c1NC(=O)CCCn1nc(C)c([N+](=O)[O-])c1C	-64.5%
O=C(CCN1CCOCC1)N1CCCC(Nc2ccc(F)cc2)C1 (centres unmarked)	13.7%
O=C(C1CCCN(S(=O)(=O)c2ccc(F)cc2)C1)N1CCCCC1 (centres unmarked)	6.09%
O=C(CCN1CCOCC1)NCC(=O)Nc1ccc(Br)cc1C(=O)c1ccccc1	-49.5%
COc1ccc(CNC(=O)CN(Cc2ccccc2)C(=O)c2csnn2)cc1	-32.3%
CCCCNc1c2c(nc3c(-c4ccccc4)c(C)nn13)CCC2	-3.59%
Cc1cc2c(n1-c1ccc(Br)cc1)CC(C)(C)CC2=O	-33.5%
COC(CN(C)C(=O)c1cn(C)c2ccc(S(=O)(=O)N(C)C3CCCCC3)cc2c1=O)OC	10.3%

Compound	hERG current change (%, negative = inhibition) at 10uM
O=C(c1cc(COc2cccc(C(F)(F)F)c2)on1)N1CCC(Oc2cccnc2)CC1	-64.1%
Cc1ccc(OCc2nc3ccccc3[nH]2)cc1	-9.02%
Cn1nnc(NC(=O)/C=C/c2ccco2)n1	8.33%
COc1ccc(CNC(=S)Nc2ccc(S(N)(=O)=O)cc2)cc1	22.1%
CCN(CC)S(=O)(=O)c1ccc(C)c(NC(=O)Cn2cnc3cc([N+](=O)[O-])ccc3c2=O)c1	-55.7%
Cn1cc(CN2CCC(n3nccc3NC(=O)CCOc3ccccc3)CC2)cn1	17.1%
CCCOc1ccc(N2CC(C(=O)Nc3ccccc3C(=O)NC)CC2=O)cc1 (centres unmarked)	-71.8%
Cc1ccc(CN2CCN(CC(=O)N/N=C/c3ccc(C)o3)CC2)cc1	-64.2%
COc1ccc(CNC(=O)CCC(=O)N2CCN(C(C)=O)CC2)cc1	14.3%
CC(C)n1c(C(F)(F)F)nc2cc(C(=O)N3CCOCC3)ccc21	16.3%
CCOC(=O)N1CCC(N2Cc3cccc(C(=O)NC(C)c4ccc5c(c4)OCCO5)c3C2=O)CC1 (centres unmarked)	-67.5%
Cc1cccc(C(=O)NCCNC(=O)c2cccnc2)c1	18.6%
COc1ccc(NCc2nnc(SCC(=O)Nc3ccccc3)n2C)cc1	-12.5%
Cc1ccc(Cn2nnc3c(=O)[nH]c(C4CCN(S(=O)(=O)c5ccccc5F)CC4)nc32)cc1	-19%
O=C(COc1ccccc1)NCc1n[nH]c(=S)n1-c1ccccc1	17.5%
CCn1c(COc2ccc(Cl)cc2)nnc1SCC(=O)Nc1ccc2c(c1)OCO2	3.98%
Cc1ccc(S(=O)(=O)N2CCN(c3ccc([N+](=O)[O-])c(Sc4nncn4C)c3)CC2)cc1	-62.3%
O=C(c1ccc(COc2ccc(Br)cc2)o1)N1N=C(C(F)F)CC1(O)C(F)F (centres unmarked)	2.57%
O=C(CNC(=O)c1ccc(Br)cc1)NCCc1nc2ccccc2[nH]1	-6.76%
CCC1C=C(c2ccccc2)C=CN=C1N(CC)CC (centres unmarked)	-61.6%
Cc1ccc2[nH]c(=O)c(CN(Cc3ccc4c(c3)OCO4)Cc3nnnn3C3CCCC3)cc2c1	4.66%
COc1cccc(OC)c1C(=O)OCC(=O)N(c1ccccc1)C1CCCCC1	-4.4%
CN(Cc1cnn(C)c1)C(=O)c1ccc(OC2CCN(CCc3ccccc3)CC2)cc1	-42.9%

Compound	hERG current change (%, negative = inhibition) at 10uM
CCN(CC)Cc1c(C(=O)N/N=C/c2c(Cl)cccc2Cl)nnn1-c1nonc1N	11.8%
CCC(C)c1ccc(NC(=S)N2CCCC2)cc1 (centres unmarked)	1.86%
Cc1ccc(-c2c[n+](CC(=O)Nc3nc(-c4ccc(F)cc4)cs3)c3n2CCC3)cc1.[Cl-]	-74.2%
CCN(CC)CCOC(=O)c1ccc(Cl)cc1.Cl	-42.7%
Cc1noc(C)c1CSc1nnc2ccc3ccccc3n12	-25.1%
NC(=O)C[n+]1cccc(C(N)=O)c1.[Cl-]	12.8%
Cc1ccc(C(=O)NCCc2ccc(S(=O)(=O)N3CCCC3)cc2)cc1	-0.599%
O=c1nc(-c2ccccc2)c2ccccc2[nH]1	-1.29%
O=C(C1CCN(Cc2ccc(Cl)cc2)CC1)N1CCN(Cc2ccc3c(c2)OCO3)CC1	-66.6%
Cc1cc(NC(=O)Nc2ccc(Cl)cc2)n(C(C)(C)C)n1	17.7%
CC(=O)NC(Cc1cccc(F)c1)C(=O)NC1CCN(C(=O)c2ccc(C)cc2)CC1 (centres unmarked)	33%
O=C(Cn1ncc2c3ccccc3n(Cc3ccccc3)c2c1=O)NCCCN1CCOCC1	-45.2%
Cc1ccccc1NC(=O)NCCCN1CCN(C2CCCCC2)CC1	-9.26%
CCOC(=O)CNC(=O)C(=O)c1c(O)[nH]c2ccccc12	9.92%
Cc1cc(C)cc(CC2CC(=O)N(c3cc(C)on3)C2=O)c1 (centres unmarked)	0.808%
O=C(NNC(=S)Nc1ccccc1)c1cccc(S(=O)(=O)N2CCOCC2)c1	15.3%
COc1cc(/C=C/C(=O)OCC(=O)NCc2ccco2)ccc1O	3.65%
O=C(Nc1nnc(CCN2CCCCC2)s1)c1ccc(Br)cc1	-51.4%
FC(F)(F)c1nc2ccccc2nc1N/N=C\c1ccccc1	12.3%
Cc1cc(C(=O)Nc2ccc3c(c2)CCC3)c2ccccc2n1	10.8%
COc1ccc(-c2nsc3c(N4CCN(C(=O)c5ccco5)CC4)ncnc23)cc1	10.9%
c1ccc2c(CSCCc3ccncc3)cccc2c1	-17.6%
COc1ccc(CCNC(=S)Nc2ccc(S(=O)(=O)Nc3ncccn3)cc2)cc1OC	21.2%

Compound	hERG current change (%, negative = inhibition) at 10uM
O=C(c1ccc(-c2ccc(Cl)cc2)o1)N1CCN(c2ccc([N+](=O)[O-])cc2Cl)CC1	3.9%
Cn1c(=O)[nH]c2ccc([N+](=O)[O-])nc21	9.62%
Cc1ccc2c(c1)cc(CN(CCc1ccccc1)C(=O)N1CCOCC1)c1nnnn12	-61.3%
COc1ccccc1N1CCN(CC(=O)Nc2ccc3c(c2)OCCO3)CC1	-6.03%
O=C(CSc1nc(=O)n(CCCN2CCOCC2)c2c1CCCC2)Nc1ccccc1Cl	-42.9%
O=C(Cn1c(=O)n(CC2CCCO2)c(=O)c2ccccc21)c1ccc(Cl)c(Cl)c1 (centres unmarked)	-16.4%
CCCNC(=O)NC(C(=O)OC)C12CC3CC(CC(C3)C1)C2 (centres unmarked)	-10.8%
CC1(C)CC(=O)C=C(N2CCNCC2)C1	14.9%
O=C(O)c1ccc(CSc2nnc(-c3cccnc3)n2-c2ccc(Br)cc2)cc1	15.1%
CCC(C)(C)NC(=O)CSc1nc(Cc2ccccc2)nc2ccccc12	11.5%
COc1cc(C(=O)N2CCN(CCCc3ccccc3)CC2)cc(OC)c1OC	-9.98%
Cc1ccccc1C(OCC(O)CN1CCC(C(N)=O)CC1)c1ccccc1 (centres unmarked)	-59.3%
Cc1cnc(NC(=O)c2c(-c3ccccc3)noc2C)s1	-2.27%
CCc1ccc(C(=O)CC2(O)C(=O)N(CN3CCOCC3)c3ccccc32)cc1 (centres unmarked)	7.69%
O=C(c1ccc([N+](=O)[O-])s1)N1CCc2ccccc2C1	13%
N#Cc1cc([N+](=O)[O-])cnc1N(CCO)CCO	-1.1%
S=c1[nH]cnc2scc(-c3ccc(Br)cc3)c12	0.154%
Cc1ccc(N2CCN(CCc3nc4cc(NC(=O)c5ccco5)ccc4n3C)CC2)cc1	-70.7%
COc1cccc(NS(=O)(=O)c2ccc3[nH]cc(C(=O)NCCC(C)C)c(=O)c3c2)c1	13.9%
CCn1c2c(c3cc(C(=O)O)ccc31)CCCC2=O	18.5%
